About 4,700 (1.2%) of roughly 390,000 compounds were called active. About 4% were inconclusive and are not listed. Calls come from the whole dose curve; as a rule, active = well fitted inhibition curve with a large enough effect; inconclusive = small, poorly fitted or top-dose-only effect, or another doubt; inactive = no such curve, though single readings can be large or run the other way. The list comes from a sample in which actives are over-represented; it also holds similar structures and randomly drawn compounds. A call without a number means that no potency is given here.

The source of these data is PubChem BioAssay AID588591 (National Center for Advancing Translational Sciences (NCATS), 2011).
Potency is the fitted concentration of half-maximal effect.

DNA polymerase eta (Homo sapiens), sequence (Q9Y253 whole entry, looked up): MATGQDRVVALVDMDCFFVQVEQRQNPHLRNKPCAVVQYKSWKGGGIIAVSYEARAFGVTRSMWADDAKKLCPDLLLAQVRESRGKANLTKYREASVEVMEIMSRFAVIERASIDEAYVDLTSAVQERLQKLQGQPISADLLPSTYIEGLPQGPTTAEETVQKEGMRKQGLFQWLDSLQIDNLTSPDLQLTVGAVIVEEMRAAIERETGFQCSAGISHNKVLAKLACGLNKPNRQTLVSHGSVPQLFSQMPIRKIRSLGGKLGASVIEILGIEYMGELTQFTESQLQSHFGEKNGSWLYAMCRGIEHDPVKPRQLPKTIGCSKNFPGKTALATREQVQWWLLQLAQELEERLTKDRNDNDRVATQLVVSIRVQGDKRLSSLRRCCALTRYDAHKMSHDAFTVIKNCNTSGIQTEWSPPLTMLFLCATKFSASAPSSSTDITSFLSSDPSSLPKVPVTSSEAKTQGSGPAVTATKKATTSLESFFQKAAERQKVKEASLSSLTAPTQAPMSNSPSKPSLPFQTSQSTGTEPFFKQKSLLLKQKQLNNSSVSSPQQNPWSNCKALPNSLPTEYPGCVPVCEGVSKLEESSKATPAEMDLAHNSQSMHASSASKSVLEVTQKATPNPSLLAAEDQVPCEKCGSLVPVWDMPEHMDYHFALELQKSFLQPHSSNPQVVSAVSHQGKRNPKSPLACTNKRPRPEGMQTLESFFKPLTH

The test addresses DNA polymerase eta (Homo sapiens) (UniProt Q9Y253). Kind of test: qHTS for Inhibitors of Polymerase Eta. As to conditions: recombinant Pol eta, fluorescent DNA replication assay; series mostly up to 114 µM. The procedure, abridged:
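Pol eta at 10 nM preincubated with compounds 15 min at room temperature; reaction started with fluorescent substrate (50 nM final) and read kinetically at 0 and 10 min.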
With `Oc1c(Cl)cc(Cl)c(Cl)c1Cc1c(O)c(Cl)cc(Cl)c1Cl`, the Potency was 44.7 µM (active). Consider `C=CCC1(C#N)C(=S)NC(C)=C(C(=O)OCC)C1c1ccccc1` (stereo not given), for which the Potency result is “inactive”. `O=C(CSCc1cnn(-c2ccccc2)c1-n1cccc1)NCc1ccc(Cl)cc1`: the Potency entry was “inactive”. The result for `COC(=O)c1ccc(NC(=O)c2cnn(-c3ccc(Cl)cc3)c2C2CCN(C(=O)OC(C)(C)C)CC2)cc1` reads “inactive”. The result for `COCCCNC(=O)c1c(NC(=O)c2cc(=O)c3cc(C)c(C)cc3o2)sc2c1CCCC2` reads “inactive”; that for `C[C@H](CO)N1C[C@H](C)[C@H](CN(C)C(=O)Nc2ccc(C(F)(F)F)cc2)Oc2c(NC(=O)c3ccncc3)cccc2C1=O`, 89.1 µM (active); that for `Cc1ccc2c(=O)c(C(=O)c3ccc(Cl)cc3)cn(CC(=O)NC3CCCCC3)c2n1`, “inactive”. Take `Cc1csc(SCC(=O)Nc2sccc2C#N)n1`: the Potency was 79.4 µM (active). As for `NS(=O)(=O)c1cc(C(=O)OCC(=O)NNC(=O)c2ccccc2)ccc1Cl`, the Potency result is “inactive”. The value for `COc1cccc(NC(=O)CSc2cc(=O)n(C)c3ccc(Cl)cc23)c1` was “inactive”; that for `CCN(c1ccc(Cl)cc1)S(=O)(=O)c1nnc(NC(=O)c2ccco2)s1` was 39.8 µM (active). The value for `CCCNC(=O)C1CCN(c2nc3ccc(C)cc3[nH]2)CC1` was “inactive”.

Consider `CN(CCOc1ccccc1)C(=O)c1cc(-c2ccco2)nc2ccccc12`, for which the Potency is 25.1 µM (active).

Turning to `CC(C)(C)n1c(=O)[nH]c2c(c1=O)CCC2`, the Potency result is “inactive”.

In the case of `Cc1ccc2nc(-c3ccc(O)cc3)c(Nc3ccc4c(c3)OCO4)n2c1`, the Potency entry is “inactive”.

For the compound `O=C(CC1C(=O)N(c2ccccc2)C(=O)N1CCc1cccs1)Nc1ccc(F)cc1` (stereo not given), the Potency result was “inactive”. As to `N#Cc1c(-c2ccccc2)nc(SCc2cccc(C(F)(F)F)c2)[nH]c1=O`, the Potency was 89.1 µM (active).

Take `O=C(O)c1cccc2c1C(=O)N(C1CCCC1)C2`: the Potency result is “inactive”. `O=C(O)CN1c2cccc3cccc(c23)S1(=O)=O`: the Potency was 28.2 µM (active).

In the case of `Nc1ccc2c(c1)C(=Cc1cccnc1)c1ccccc1-2`, the Potency entry is “inactive”.

Regarding `N#CCC(=O)N/N=C/c1ccc(SCC(=O)Nc2ccccc2)o1`, the Potency entry was “inactive”. Take `CCS(=O)(=O)N1CCc2cc(C(=O)NCc3ccc(OC)cc3)ccc21`: the Potency entry was “inactive”. The result for `CCOc1cc(C2C(C(=O)OC)=C(C)NC3=C2C(=O)c2ccccc23)ccc1O` (stereo not given) reads “inactive”.

As to `Cc1cc(C)cc(NS(=O)(=O)c2ccc3[nH]cc(C(=O)N4CCCCC4)c(=O)c3c2)c1`, the Potency result was “inactive”. The value for `O=C(OCC(=O)c1cccs1)c1ccc([N+](=O)[O-])o1` was “inactive”; that for `COc1ccc(-c2cc(=O)c3c(O)cc(O[C@@H]4O[C@H](CO[C@@H]5O[C@@H](C)[C@H](O)[C@@H](O)[C@H]5O)[C@@H](O)[C@H](O)[C@H]4O)cc3o2)cc1O` was 79.4 µM (active); that for `O=C(NCc1ccco1)c1cnn2c(C(F)(F)F)cc(-c3ccco3)nc12` was “inactive”.

Consider `O=C(COc1ccc2c(C(F)(F)F)cc(=O)oc2c1)Nc1ccc2c(c1)OCCO2`, for which the Potency result is “inactive”. The value for `O=C(Nc1nnc(S(=O)(=O)N2CCOCC2)s1)c1cccc(Br)c1` was “inactive”. The value for `CCOc1ccc(CNC(=O)CCc2c(C)nn(-c3ccc(N4CCCCC4)nn3)c2C)cc1` was “inactive”; that for `CCN(CC)Cc1nc2sc(C)c(C)c2c(=O)[nH]1` was “inactive”. With `CCOC(=O)c1ccc(NC(=O)C2CCN(S(=O)(=O)c3ccc4c(c3)CCCC(=O)N4)CC2)cc1`, the Potency result was “inactive”. The result for `Cc1cc(/C=C2/C(=N)N3C(=NC2=O)SN=C3S(C)(=O)=O)c(C)n1-c1ccccc1` reads 44.7 µM (active); that for `CC1CCN(C(=O)CCc2nnc3ccc(NCc4ccco4)nn23)CC1`, “inactive”; that for `Cc1ccc(S(=O)(=O)c2nc(-c3cccs3)oc2N2CCCCC2)cc1`, “inactive”.

In the case of `COc1ccccc1-c1nnc(C2CCN(C(=O)c3ccc(Cl)cc3)CC2)o1`, the Potency result was “inactive”. As for `CCOc1ccccc1NC(=O)CCn1cnnn1`, the Potency result is “inactive”. The value for `CCCCSc1ncnc2c1sc1nc(N3CCOCC3)c3c(c12)CCCC3` was “inactive”.

Turning to `COc1ccc(C(=O)Nc2onc3c2CCCC3)cc1`, the Potency entry was “inactive”. The result for `Cc1cc(C)c2nc(-c3cccnc3)cc(C(=O)Nc3ccc(S(=O)(=O)Nc4onc(C)c4C)cc3)c2c1` reads 44.7 µM (active). With `CCCCN(C)S(=O)(=O)c1ccc(C(=O)Nc2sc3c(c2C(N)=O)CC(C)(C)NC3(C)C)cc1`, the Potency entry was “inactive”. As for `O=C(COc1ccccc1F)OCc1cc(=O)n2nc(C3CCCCC3)sc2n1`, the Potency result is “inactive”. On to `COc1ccc(-c2cc(NCc3ccc(F)cc3)n3cnnc3n2)cc1`, for which the Potency entry is “inactive”. `Cc1ccc(SCC(=O)NC(=O)NCc2ccco2)c(C)c1`: the Potency is 14.1 µM (active). The value for `CCOc1ccc(NC(=O)c2ccc(CSc3nnnn3C)cc2)cc1` was “inactive”.

Regarding `O=c1nc2s/c(=C\c3ccco3)c(=O)n2nc1Cc1ccccc1`, the Potency is 17.8 µM (active). For the compound `O=C(c1ccc(NS(=O)(=O)c2ccc3[nH]c(=O)[nH]c3c2)cc1)N1CCCCC1`, the Potency entry is “inactive”. With `COc1ccc2c(c1)c(N1CCCC1=O)c(C(=O)Nc1ccc(OC)c(Cl)c1)n2C`, the Potency entry is “inactive”.

As to `Cc1ccc(C)c(CNC(=O)c2cc3ccccn3n2)c1`, the Potency result is “inactive”. As for `Cc1oc(-c2ccccc2)nc1Cn1c(SCc2cccc(C(F)(F)F)c2)nc2cccnc21`, the Potency result was “inactive”. `CS(=O)(=O)c1ccc2c(c1)SC1=NC(=O)/C(=C/c3ccco3)C(=N)N12`: the Potency was 3.16 µM (active). For `Cc1ccccc1NC(=O)Cn1cc(C(=O)c2cccs2)c2ccccc21`, the Potency result was “inactive”.

In the case of `CCN(CC)c1nn2c(=O)c(C(=O)NCCc3ccccc3)cnc2s1`, the Potency result is “inactive”.

Take `CCOC(=O)c1ccc(NC(=O)Cn2c(=O)cc(C)c3c(C)nn(-c4cccc(F)c4)c32)cc1`: the Potency result was “inactive”. Take `CC(C)C(=O)Nc1nc2c(s1)CC(C(C)(C)C)CC2` (stereo not given): the Potency entry is “inactive”. For the compound `COc1ccccc1NC(=O)COC(=O)Cc1ccc(S(=O)(=O)N2CCCCC2)s1`, the Potency result is “inactive”. The value for `O=C1Nc2ccc([N+](=O)[O-])cc2C1=Nc1cccc(CO)c1` was 20 µM (active); that for `Cc1cc(C)cc(NC(=O)CSc2oc(-c3ccccc3)nc2S(=O)(=O)c2ccc(Cl)cc2)c1` was “inactive”; that for `CCCc1cc(-c2n[nH]c(=S)n2CC)c2ccccc2n1` was “inactive”.

Regarding `COc1ccc2c(c1)c(=O)c(C(=O)c1ccccc1)cn2CC(=O)Nc1ccc2c(c1)OCCO2`, the Potency result was “inactive”. The value for `Cc1ccnc(NC(=O)CCC(=O)N(CC(=O)NCCc2ccccc2)Cc2cccs2)c1` was “inactive”; that for `Cc1ccc(N(CC(=O)NCc2ccc(Cl)cc2)S(=O)(=O)N(C)C)cc1` was “inactive”; that for `COc1ccc(Cn2ccc3nc(C)c(C(=O)Nc4ccc(C)c(F)c4)cc3c2=O)cc1` was “inactive”. In the case of `Cc1ccc(C)c(N2CCN(CCCNC(=O)Nc3ccc(Cl)cc3)CC2)c1`, the Potency entry was “inactive”. Take `C=C(C)C(=O)O[C@H]1C/C(C)=C\C(=O)/C=C(\C)[C@H](O)[C@@H]2OC(=O)C(=C)[C@@H]21`: the Potency is 20 µM (active).

For `COc1ccccc1CNC(=O)C(=O)NCC(c1cccs1)S(=O)(=O)c1cccs1` (stereo not given), the Potency result is “inactive”.

Regarding `C#CCOCCOCCOCCNc1nc(N2CCN(C(=O)C([C@@H](C)CC)n3cc(C(N)COC(=O)C(F)(F)F)nn3)CC2)nc(N2CCN(C(=O)[C@H](CCCCN)n3cc(C(N)CC(C)C)nn3)CC2)n1` (stereo not given in full), the Potency entry is “inactive”.

Regarding `Cc1nn(-c2ccc(F)cc2)c(-n2cccc2)c1C(=O)N1CCN(c2ccccc2)CC1`, the Potency entry was “inactive”. With `N#Cc1ccc(-c2cccs2)nc1SCc1ccc(Br)cc1`, the Potency entry was “inactive”.

Regarding `O=C(CCc1nnc2ccc(NCc3ccco3)nn12)Nc1cc(F)ccc1F`, the Potency is 50.1 µM (active). With `COc1ccc(CCNc2ncnc3onc(-c4ccc(Cl)cc4)c23)c(OC)c1`, the Potency entry was “inactive”. The result for `Cc1ccc(NC(=O)Cn2cnc3nc4c(cc3c2=O)CCCC4)cc1Cl` reads “inactive”. Consider `COc1ccc(CNC(=O)c2cc3c(-c4ccccc4F)nn(C)c3s2)c(OC)c1`, for which the Potency result was “inactive”.

As to `CCc1ccc(S(=O)(=O)c2nnn3c2nc(NCc2ccccc2OC)c2cc(Cl)ccc23)cc1`, the Potency entry was “inactive”. The result for `COc1cc(OC)c(C2C=C(C(=O)O)Nc3ncnn32)cc1OC` (stereo not given) reads “inactive”; that for `CCOC(=O)c1ccc(N2C(=O)c3[nH]nc(-c4ccccc4)c3C2c2ccc(C(C)C)cc2)cc1` (stereo not given), “inactive”; that for `CC(C)c1ccc(Nc2nnc(SCC(=O)c3nnc(-c4ccccc4)o3)s2)cc1`, 15.8 µM (active). Consider `CC(=O)c1ccc(NC(=O)CSc2c(C(C)C)cnc3c2c(=O)n(C)c(=O)n3C)cc1`, for which the Potency entry was “inactive”. The result for `Cc1ccsc1C(=O)NCCc1ccco1` reads 22.4 µM (active); that for `COc1ccc(OC)c(-c2nc(C(N)=O)c3c(n2)n(-c2ccc4c(c2)OCO4)c(=O)n3C)c1`, “inactive”.
